Rows were chosen to be rich in hits. Some 3.2% of all compounds tested hit in one or more screens of this group.
Lassa entry inh – Lassa virus entry inhibition. Lassa virus pseudotype entry inhibition, cell reporter. Potency, µM (titrated, usually from 37.9 µM), for inactives: at the highest dose activity change, negative = inhibition, hits mostly inhibitors. 1.2% of 300,000 active; calls by dose curve; tested in HEK293 cells; further: nearly all actives have a fitted effect of over 50% in size
VACV mCherry inh – inhibitors of vaccinia virus infection (mCherry reporter signal); Vaccinia virus mCherry reporter infection, fluorescence; Potency, µM (series often up to 36.5 µM), inactives show at the top dose activity change, negative = inhibition, usual class: inhibitors; 0.63% of 310,000 active; AID 720579; calls by dose curve; tested in A549 cells; further: nearly all actives have a fitted effect of over 35% in size
MARV entry inh – blocks Marburg virus binding to or entry into cells; Marburg virus pseudotyped entry inhibition, cell reporter; Potency, µM (series often up to 37.8 µM), without a hit: at the highest dose activity change, negative = inhibition, actives largely listed as inhibitors; 1.8% of 300,000 active; AID 540276; calls by dose curve; tested in HEK293 cells
FMDV antiviral – antivirals against foot and mouth disease virus; 1.2% of 410,000 active; FMDV antiviral cell-based qHTS; Potency, µM (highest dose often 57.9 µM), without a hit: at the top dose activity change, negative = inhibition, hits mostly inhibitors; calls by dose curve; tested in HEK293T cells; further: read-out not given here; nearly all actives have a fitted effect of over 45% in size
VACV Venus inh – vaccinia inhibition (Venus reporter). 0.46% of 330,000 active. AID 720580. Vaccinia virus Venus reporter expression, fluorescence. Potency, µM (series often up to 36.5 µM), inactives show top-dose activity change, negative = inhibition, most hits filed as inhibitors; calls by dose curve; tested in A549 cells; further: nearly all actives have a fitted effect of over 30% in size
* marks the source's active call; other numbers are inactive results; i = inactive; ? = inconclusive; · = no result given; ! = not confirmed by another sample; [ ] = dose if it differs, or a comment. On the % scale 0 is the no-effect control and ±100 the full control effect; potency means the concentration at half of the fitted maximal effect.

SMILES	Lassa entry inh	VACV mCherry inh	MARV entry inh	FMDV antiviral	VACV Venus inh
C=CC(=O)Nc1cccc(Nc2nc(N[C@H]3CC[C@H](N(C)C)CC3)nc3c2ncn3C(C)C)c1	·	?	·	?	1µM*
O=C(CSc1ncnc2sc3c(c12)CCCCC3)NCc1ccco1	?	-29%	?	5%	-22%
CS(=O)(=O)N(CCC#N)Cc1ccc(/C=C2\C(=O)Nc3ccccc32)o1	10%	?	-16%[46.1 µM]	-1%	-17%
O=C1/C(=C/c2ccncc2)SC(=S)N1Cc1ccccc1	-26%	-12%	11µM*	?	-7%
CC(=O)Nc1ccc(C(=O)COC(=O)C2CC2C)c(F)c1 (stereo not given)	-9%	-26%	?	-16%	-9%
O=C(c1ccc(-c2ccccc2)cc1)C1CCCN(Cc2ccncc2)C1 (stereo not given)	?	-14%	?	?	-17%
Cc1noc(C)c1CSc1nc2sc(C)c(C)c2c(=O)n1C1CCCC1	-23%	·	12µM*	10%	·
CC(C)N(C(=O)[C@H]1C[C@H](CC(=O)NCC23CC4CC(CC(C4)C2)C3)C(=O)N2CCc3c([nH]c4cc(-c5ccco5)ccc34)[C@]12C)C(C)C	·	28µM*	·	-26%	?
O=C(Nc1ccn(Cc2ccccc2F)n1)c1ccc(COc2cccc(Br)c2)cc1	?	-13%	8.9µM*	0%	?
Cc1nc(-c2ccc(C(=O)Nc3ccccc3F)cc2)cs1	?	i	?	8.9µM*	-16%
COc1ccc(CNc2nc3ccccc3n2CCN2CCOCC2)cc1	14%	-13%	-13%	-8%	?
O=C(NCCCn1ccnc1)[C@H](Cc1ccccc1)N1C(=O)c2ccccc2C1=O	·	·	1%	·	·
COc1ccccc1Nc1c2ccccc2nc2ccccc12	?	11µM*	?	?	?
O=[N+]([O-])c1cnc(Sc2ccncn2)s1	·	·	·	40µM*	·
CCOC(=O)c1c(NC(=O)c2ccccc2)sc2c1CCc1ccccc1-2	14%	-3%	?	-18%	-12%
Cc1ccc(-c2n[nH]c(=S)n2/N=C/c2c(C)nn(-c3ccccc3)c2C)cc1	?	-11%	?	?	-8%
Cc1ccc(C=C2C(Cl)=C(Cl)C(Cl)=C2Cl)cc1	13%	4%	17%[46.1 µM]	18µM*	10%
COCCn1c(=N)c(S(=O)(=O)c2ccc(F)cc2)cc2c(=O)n3ccccc3nc21	·	4%[7.34 µM]	·	-5%	0%[7.34 µM]
Cc1ccccc1-n1c(SCC(=O)c2ccccc2)nnc1-c1ccc(F)cc1	?	-18%	·	26%	-15%
O=C1N/C(=C/c2cccs2)C(=O)N1Cc1ccccc1F	0%	-9%	3%[46.1 µM]	6%	-9%
Cc1nsc(Nc2ccc([N+](=O)[O-])cc2)c1C#N	?	-13%	?	-9%	-2%
O=C(/C=C/c1cccnc1)c1ccc([N+](=O)[O-])cc1	?	?	?	-5%	-25%
COc1ccc(C(=O)COC(=O)c2cc([N+](=O)[O-])ccc2N2CCOCC2)c(OC)c1	-11%	-19%	2.2µM*	-19%	-13%
COc1ccc(NC(=O)/C(C#N)=C/c2c(C)nn(-c3ccc(F)cc3)c2Cl)cc1OC	?	·	?	22µM*	·
C[C@@H]1N[S+](=O)([O-])c2cc(Cl)ccc2O[C@H]1c1ccccc1	2%[46.1 µM]	·	·	·	·
SMILES	Lassa entry inh	VACV mCherry inh	MARV entry inh	FMDV antiviral	VACV Venus inh
Cc1cccc(CSC(=N)N)c1	-26%	i	?	0%	-17%
O=C(c1ccc(Cl)c(S(=O)(=O)Nc2ccc(F)cc2)c1)N1CCN(c2ccccn2)CC1	?	·	15µM*	-5%	·
CCc1nccc2c1nc(-c1nonc1N)n2CC	25µM*	·	·	·	·
CCCC(=O)NC(c1ccc(Cl)cc1)c1ccc2cccnc2c1O (stereo not given)	4µM*	?	3.5µM*	-9%	?
CC(=O)N1CCN(c2ccc(NC(=O)c3ccc4c(c3)OCCO4)cc2)CC1	18%	i	20%	·	-12%
O=C(NC1CCCCC1)C(c1cccnc1)N(C(=O)CCl)c1ccc(F)cc1 (stereo not given)	?	7.9µM*	?	?	?
CCN1C(=O)[C@H]2[C@H]3[C@H](O)[C@H](O)C/C(=N\OC[C@@H](O)COCc4ccco4)[C@@H]3CC[C@H]2C1=O	·	·	34%[14.2 µM]	·	·
O=C(NCc1ccco1)/C(=C/c1ccc(C(F)(F)F)cc1)c1nc2ccccc2[nH]1	?	·	-29%	21%	·
Cc1nc(CC(=O)NCC2Cc3cc(F)cc(-c4ccc(F)c(C)c4)c3O2)cs1 (stereo not given)	·	-10%	·	-5%	-4%
N#CN=c1snc(-c2ccccc2)n1-c1ccc(Cl)cc1	·	5.6µM*	·	·	3.5µM*
CCOc1ccc(NC(=O)CC2C(=O)N(c3ccc(C)cc3)C(=O)N2C2CCCCC2)cc1 (stereo not given)	?	-24%	11%[46.1 µM]	46%	-18%
COc1cc(OC)c(OC)cc1CN1CCCC(c2nc(C)ncc2-c2ccc(F)cc2)C1 (stereo not given)	·	-1%	·	-10%	-14%
Cc1nn(C)c(C)c1NC(=O)CC12CC3CC(CC(C3)C1)C2	·	-7%	·	-23%	-23%
CC(=O)OCCCNc1cc(SCc2ccco2)c2nonc2c1[N+](=O)[O-]	?	11µM*	13µM*	35µM*	?
CC(=O)NC(C)c1cc(Cl)c2cccnc2c1O (stereo not given)	·	·	·	-19%	·
COc1cc(Nc2c3ccccc3nc3ccccc23)cc(OC)c1OC	?	?	2.8µM*	-24%	?
CC(=O)c1cccc(NC(=O)CN2C(=O)c3ccccc3Sc3ncccc32)c1	-11%[46.1 µM]	-5%	·	40µM*	4%
N#Cc1ccc(C2CC(OCCF)=CC(=O)O2)cc1 (stereo not given)	·	-9%	·	-5%	-6%
O=C(NC1CCCCC1)C(c1ccccn1)N(C(=O)Cc1cccs1)c1ccc(Cl)cc1 (stereo not given)	-27%	·	10µM*	18%	·
O=c1c(Br)c(N2CCCC2)cnn1-c1ccccc1	7%	-21%	6%	43%	-14%
OCCN1CCN(CCCN2c3ccccc3Sc3ccc(Cl)cc32)CC1	15µM*	?	5µM*	-21%	?
O=C1c2ccccc2C(=O)c2c(NCCc3ccc(O)cc3)ccc(NCCc3ccc(O)cc3)c21	5.2µM*	·	21µM*	·	·
COc1cccc(N2CCN(C(=O)c3cccc(-n4c(C)nc5cccnc54)c3)CC2)c1	-28%[46.1 µM]	-23%	·	28µM*	-21%
O=C1NC(=O)N(c2ccccc2)C1=O	-15%[46.1 µM]	-12%	12%[46.1 µM]	-8%	5%
COc1ccccc1NS(=O)(=O)c1cccc(NC(=O)Nc2cccc(Cl)c2)c1	13µM*	?	?	?	?

High-throughput results (PubChem)
